Dicer processing – human Dicer pre-microRNA cleavage inhibition | z-score at 25 µM | 6% of 47,000 active | cat-ELCCA pre-miR-21 Dicer processing, chemiluminescence; stronger effect = higher value | Q9UPY3; in the data active = z-score above about 3, passing the limit was not always enough;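 note: plate controls were vehicle for no effect and no enzyme for full effect; higher signal means more uncleaved substrate so more Dicer inhibition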
* marks the source's active call; other numbers are inactive results. This excerpt belongs to a sample that is enriched for hits.

SMILES	Dicer processing
Cc1csc2nc(CN3CCOCC3)[nH]c(=O)c12	-0.93
Cc1[nH]c2ccccc2c1C(=O)CN1CCOCC1	2
O=C(O)c1cnn2c1NC(c1ccccc1)CC2C(F)(F)F (configuration not stated)	3.1*
Cc1ccc(/C(O)=C2\C(=O)C(=O)N(CCCn3ccnc3)C2c2ccc(Cl)cc2)cc1 (configuration not stated)	0.14
Cc1nc(C)c(-c2csc(Nc3ccc(O)cc3C)n2)s1	1.1
C=C1SC(Nc2ccccc2Cl)=NC1(C)C	-2.1
C/C(=N\Nc1nc(-c2ccc(Cl)cc2)cs1)c1ccc(C)nc1	0.61
COc1cccc(-c2cc(C(F)(F)F)n3nc(N)nc3n2)c1	0.15
Cc1ccc2nc3sc(C(=O)O)cc3cc2c1	0.3
COc1cc(CNCCSc2nnnn2C)cc(Cl)c1OCc1ccc(Cl)cc1	0.17
O=C(CSc1nc2ccccc2nc1N1CCCC1)Nc1ccc(Br)cc1	2.3
O=C1CC(c2ccccc2)CC(=O)N1c1cccc2c1CCCC2	-0.16
N#C/C(=C\Nc1ccccc1Cl)S(=O)(=O)c1ccccn1	-0.54
COc1ccc(CN2CCN(Cc3ccc4c(c3)OCO4)CC2)c(OC)c1	0.19
CC1(C)CC(=O)C=C(SCCS(=O)(=O)c2ccccc2)S1	1.9
CC12N=NCC1C(=O)N(c1ccc(F)cc1)C2=O (configuration not stated)	1.9
COC(=O)c1scc(S(=O)(=O)C(C)C)c1N/N=C/c1ccccc1Cl	-0.14
Cc1ccc(C(c2ccc(C)o2)c2ccccc2O)o1	5.3*
COc1cc(C(=O)c2cc(Cl)ccc2N)ccc1O	3.8*
CCN(CC)C(=O)C1Sc2nnc(C)n2NC1c1ccc(C)cc1 (configuration not stated)	0.82
CCc1ccc(C2CC(=O)Oc3c2c(=O)n(C)c2ccccc32)s1 (configuration not stated)	-1
CCOC(=O)CNC(=O)COc1ccccc1	0.07
CC(=O)COc1nc2c(c(-c3ccco3)c1C#N)CCc1ccccc1-2	243
O=C(C1=C(O)C(=O)N(CCN2CCOCC2)C1c1ccncc1)c1cccs1 (configuration not stated)	-2.3
COC(=O)c1c(NC(=O)CCC(=O)O)sc2c1CC(C)(C)OC2	0.59
SMILES	Dicer processing
O=C(CN1C(=O)/C(=C\c2ccc(F)cc2)N=C1c1ccccc1)c1ccco1	3.8*
CC(C)c1ccc(/C=N/NC(=O)CC#N)cc1	-1.1
O=C1SC(Nc2cccc(F)c2)C(=O)N1c1ccccc1 (configuration not stated)	7.3*
COc1cccc(C2C(C#N)=C(C)NC3=C2C(=O)CC(c2ccccc2)C3)c1OC (configuration not stated)	0.85
N#CCCN(Cc1ccccc1)C(=O)c1ccccc1	-0.67
CS(=O)(=O)N1CC(=O)Nc2ccccc21	-1.7
O=C1c2ccccc2S(=O)(=O)N1CCCCN1CCN(c2ncccn2)CC1	0.08
Cn1c(SCc2n[nH]c(=S)n2Cc2ccccc2)nnc1-c1ccccc1	-1.4
CC1(C)Cc2c(C#N)c(SCCOc3ccccc3)nc(N3CCOCC3)c2CO1	-0.13
O=c1c(Cc2ccc([N+](=O)[O-])cc2)c(-c2ccccc2)sc2ccccc12	3.6*
Fc1ccccc1N1CCN(C2CCN(Cc3ccncc3)CC2)CC1	2.2
COc1ccc(NC(=O)Nc2cccc(Cl)c2Cl)c(OC)n1	-0.73
COc1cc(C(=O)NNS(=O)(=O)c2ccccc2C)c(-n2c(C)ccc2C)cc1OC	-0.67
O=C(c1cn(CCOc2ccc(Cl)cc2)c2ccccc12)C1CC1	2.1
Cc1nn(C)c2c1S(=O)(=O)N=C(N1CCOCC1)S2	0.34
Cc1ccc(OCCSc2nc(N)cc(N)n2)c(C(C)C)c1	4.9*
Nc1nc2c(c(=O)[nH]1)C(c1ccc(OCc3ccccc3F)cc1)CC(=O)N2 (configuration not stated)	2.8
CC1(C)Cc2nc(N3CCCC3)c(C#N)cc2CO1	-1.8
Cc1ccc(N2CCn3c2nc2c3c(=O)n(CC(=O)O)c(=O)n2C)cc1	0.75
Cc1ccc(S(=O)(=O)N(CCO)CCO)cc1	-1
CCOC(=O)c1sc(NC(=O)C2COc3ccccc3O2)c(C(=O)OCC)c1C (configuration not stated)	3.3*
Cn1c(=O)c2[nH]c(NCc3ccco3)nc2n(C)c1=O	1
O=C(CC1(O)C(=O)Nc2ccccc21)CC1(O)C(=O)Nc2ccccc21 (configuration not stated)	-0.07
CCC(=O)Oc1ccc(C2C3=C(Nc4c2c(=O)n(C)c(=O)n4C)c2ccccc2C3=O)cc1 (configuration not stated)	-0.12
Cc1ccccc1NCc1c(C#N)c2ccccc2n1C	3.5*
SMILES	Dicer processing
Oc1ccccc1/C=N/Nc1nnc2c(n1)[nH]c1ccccc12	3.4*
CC(C)c1nnc(NC(=O)Nc2ccccc2)s1	1.3
Cc1nnc2n1NC(c1ccc(Cl)cc1)C(C(=O)NCC1CCCO1)S2 (configuration not stated)	2.4
C=CCNC(=O)c1ccccc1NC(=O)CN1C(=O)c2cccc3cccc1c23	0.78
OC(CN1CCN(c2nc3ccc(Cl)cc3s2)CC1)CN1CCCN(c2ncc(C(F)(F)F)cc2Cl)CC1 (configuration not stated)	-0.02
CS/C(N)=N\C(=S)Nc1cccc(Cl)c1	7.8
